Test results reported in PubChem BioAssay (NCI).
About 79,000 compounds went through this panel and 15% of them were active in at least one assay; those are over-represented in the sample as a whole. Activity calls are given as the source filed them. No stated cut-off is given here; in the data, active means growth inhibition above about 70%; inactive means the rest.

Assays:
[1] = NCI Yeast Anticancer Drug Screen. Data for the rad50 strain (AID 155);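 further: 0% = growth of vehicle-only cultures of the same strain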; settings: S. cerevisiae rad50 strain growth inhibition; at 50.0 µM; hits give high values
In short: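 Inhibition values express reduced yeast growth in compound-treated cultures relative to vehicle-treated controls.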

[2] = NCI Yeast Anticancer Drug Screen. Data for the mec2-1 strain (AID 157); settings: S. cerevisiae mec2-1 strain, at 50.0 µM, hits give high values
In short: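 Cells of the genetically defined mec2-1 yeast strain are incubated with test compound. Inhibition of growth is calculated against vehicle-treated controls.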

[3] = NCI Yeast Anticancer Drug Screen. Data for the sgs1 mgt1 strain (AID 161);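 further: 0% = growth of cultures given vehicle only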; settings: S. cerevisiae sgs1 mgt1 strain, at 50.0 µM, hits give high values
In short: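 Inhibition of yeast growth, normalised to vehicle-treated controls, is reported for a strain bearing genetic alterations in DNA damage repair.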

[4] = NCI Yeast Anticancer Drug Screen. Data for the cln2 rad14 strain (AID 165);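 further: 0% = growth equal to vehicle treated cultures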; settings: S. cerevisiae cln2 rad14 strain, at 50.0 µM, hits give high values
In short: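 The screen exposed genetically defined yeast (cln2 rad14) to test compounds and scored growth inhibition relative to vehicle-treated controls.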

[5] = NCI Yeast Anticancer Drug Screen. Data for the bub3 strain (AID 167); settings: S. cerevisiae bub3 mutant strain, at 50.0 µM, hits give high values
In short: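 Steps: expose the mutant yeast strain to compound; grow alongside vehicle-treated cultures; measure growth; express inhibition against the vehicle cultures.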

[6] = NCI Yeast Anticancer Drug Screen. Data for the mlh1 rad18 strain (AID 175); settings: S. cerevisiae mlh1 rad18 strain growth inhibition; at 50.0 µM; hits give high values
In short: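 Compound-treated yeast growth, normalised to vehicle controls. Strain bears defined DNA repair mutations.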

Measured: growth inhibition

CC(=O)OC1CCC2(C)C(CCC34OC23CCC2(C)C(C(C)CCCC(C)C)CCC24C)C1(C)C (configuration not stated)
inactive: [1] 45.4% | [2] 16.4% | [3] 39.5% | [4] 1% | [5] -1% | [6] 28.4%

COc1ccc(N=Nc2ccccc2)cc1
inactive: [1] 3% | [2] 3.8% | [3] -5.6% | [4] -10.6% | [5] -11.8% | [6] -4.95%

CCOC(OCC)C(N)=O
inactive: [1] 2.75% | [2] -12.1% | [3] -1.6% | [4] 11.3% | [5] -6.3% | [6] 2.65%

CCCNC(=O)C1C(=O)C(=O)N(CCC)C1=O (configuration not stated)
inactive: [1] 7.8% | [2] 4.45% | [3] 4.1% | [4] -4.5% | [5] -3.9% | [6] 4.05%

COc1ccc2[nH]c(=O)cc(C)c2c1
inactive: [1] -5.35% | [2] -4.1% | [3] -1.6% | [4] -37.7% | [5] 18.9% | [6] -85.3%

N#Cc1ccc(OCc2nc(N)nc(N)c2-c2ccc(Cl)cc2)cc1
inactive: [1] -4.4% | [2] 5.35% | [3] -16.4% | [4] -10% | [5] 20.8% | [6] 14.8%

COc1ccc(Nc2ccnc3cc(Cl)ccc23)cc1CCN
inactive: [1] 4.65% | [2] 8.85% | [3] 24% | [4] 10.6% | [5] -5.9% | [6] -5.8%

CCOC(=O)CN(c1c(C)cc(C)c(N(CC(=O)OCC)S(=O)(=O)c2ccccc2)c1C)S(=O)(=O)c1ccccc1
inactive: [1] 40.5% | [2] 8.95% | [3] 24.8% | [4] -9.2% | [5] 4.5% | [6] 19.9%

CC1CCc2nc(N)nc(CC3CC(=O)NC(=O)C3)c2C1 (configuration not stated)
inactive: [1] -2.75% | [2] -5.65% | [3] -8.7% | [4] -45.5% | [5] -12.8% | [6] -3.2%

CC(=O)N(CN1C(=O)CCC1C(=O)O)c1cccc(O)c1 (configuration not stated)
inactive: [1] 8.45% | [2] 9% | [3] -10.2% | [4] -5.7% | [5] -12.7% | [6] -66.7%

CCOC(=O)c1cccc(NC(=O)CCl)c1
inactive: [1] 43.2% | [2] 30.1% | [3] 37.6% | [4] 26% | [5] 39.9% | [6] 49.5%

O=S(=O)(O)C(CO)c1ccccc1 (configuration not stated) (tested in a mixture with another compound)
inactive: [1] 5.75% | [2] 1.5% | [3] -12.9% | [4] -31.2% | [5] -28.7% | [6] 0.9%

CCCCCCCCCC[C@@H](OC(C)=O)[C@@H]1CC[C@@H]([C@@H]2CC[C@@H]([C@@H](O)CC#C/C=C/CCCCCCC[C@@]3(Sc4ccccc4)C[C@H](C)OC3=O)O2)O1
inactive: [1] -27.9% | [2] -8.2% | [3] -16.1% | [4] 4.25% | [5] -15.3% | [6] -12.1%

CCCCOc1ccc(/C=C/C(=O)OCC(CC)CCCC)cc1 (configuration not stated)
inactive: [1] -10.2% | [2] -6.2% | [3] 12.4% | [4] -63.4% | [5] 12.2% | [6] -9.05%

O=S(=O)(CSc1ccccc1)c1ccccc1
inactive: [1] -21.9% | [2] -33.1% | [3] -16.6% | [4] -8.35% | [5] -25.6% | [6] -39.1%

Nc1ccc(C(=O)O)cc1Cl
inactive: [1] 0.85% | [2] 0.75% | [3] 2.9% | [4] -35.5% | [5] -6.3% | [6] -22.2%

Cc1ccc(/C=C(/C#N)C(N)=O)cc1
inactive: [1] 11.2% | [2] 0.05% | [3] 21.4% | [4] 17.6% | [5] 12.5% | [6] 29.9%

CC(=O)C1C[C@]2(O)[C@@]3(C)CO[C@]2(C)CC1(O)C3 (some centres not stated)
inactive: [1] 3.45% | [2] 11.4% | [3] 17.9% | [4] 7.2% | [5] 20.2% | [6] 12.9%

COC(=O)CCCCl
inactive: [1] -51% | [2] -56.4% | [3] -38% | [4] 8.25% | [5] -21% | [6] -15.6%

C=C(S(=O)(=O)c1ccccc1)S(=O)(=O)c1ccccc1 (tested in a mixture with another compound)
active: [1] 92.8% | [2] 97.3% | [3] 96.4% | [4] 98% | [5] 97.8% | [6] 94.9%

Cc1ccc(NC(=O)C2C3CC4OC(=O)C2C4C3)cc1 (configuration not stated)
inactive: [1] -10.6% | [2] -4.45% | [3] 11.5% | [4] 0.55% | [5] 18.6% | [6] -16.6%

CCc1nnc(-c2nsc3ccccc23)s1
inactive: [1] 38.5% | [2] -22.9% | [3] 6.4% | [4] -12.8% | [5] 15.8% | [6] 23.3%

CC(C)N(CCN1CCCCC1)c1ccccn1
inactive: [1] -0.9% | [2] 18.2% | [3] 7.2% | [4] -75.5% | [5] 10.3% | [6] 14.9%

CS(=O)(=O)OC1CCCCC1OS(C)(=O)=O (configuration not stated)
inactive: [1] 3.15% | [2] 8.25% | [3] 22.2% | [4] -1.85% | [5] 7.55% | [6] 9.15%

COc1cc(C2C3=C(COC3=O)OC(C)(C)Oc3cc4c(cc32)OCO4)cc(OC)c1O (configuration not stated)
inactive: [1] 55.7% | [2] -3.6% | [3] -7.3% | [4] -28.7% | [5] -27.1% | [6] 0%

OC(CCCN1CCN2CCc3[nH]c4ccccc4c3C2C1)c1ccc(F)cc1 (configuration not stated)
inactive: [1] 23.9% | [2] -1.8% | [3] 13.7% | [4] 14.3% | [5] 1.3% | [6] 10.8%

COC(=O)C(CC(=O)[C@H]1CC[C@H]2[C@@H]3CC=C4C[C@@H](OC(C)=O)CC[C@]4(C)[C@H]3CC[C@]12C)OC (some centres not stated)
inactive: [1] 11.8% | [2] 8.6% | [3] 15.2% | [4] 2.45% | [5] -22.4% | [6] 9%

C1CCC(N(CCN(C2CCCCC2)C2CCCCC2)C2CCCCC2)CC1
inactive: [1] -38.5% | [2] -32.8% | [3] -26.7% | [4] 15.3% | [5] 5.6% | [6] -11.9%

NNC(=O)NN1C(=O)c2cc(S(=O)(=O)O)cc3c(N)c(S(=O)(=O)O)cc(c23)C1=O
inactive: [1] 35.2% | [2] -3.05% | [3] 14.6% | [4] 6.35% | [5] -5.45% | [6] 10.3%

CC1CCOC(C)(Cc2ccccc2)O1 (configuration not stated)
inactive: [1] -2.8% | [2] -3.05% | [3] -6.9% | [4] -58.8% | [5] -18.1% | [6] -10.9%

COc1ccccc1NC(=S)N/N=C(/c1ccccc1)c1ccccn1
inactive: [1] -50.9% | [2] 22.6% | [3] 17.4% | [4] 15.1% | [5] 20.2% | [6] 10.6%

CCCOC1(C)Oc2cc3c(cc2C(c2cc(OC)c(OC)c(OC)c2)C1C)OCO3 (configuration not stated)
inactive: [1] 10.3% | [2] 2.7% | [3] -4.4% | [4] 45.4% | [5] 18.6% | [6] 14.7%

CC1CCCCN1P(N1CCCCC1C)N1CCCCC1C (configuration not stated)
inactive: [1] 36.4% | [2] 20.4% | [3] 29% | [4] 25.6% | [5] 23.4% | [6] 33.5%

COc1ccc(C2C(N)=NCC2c2ccccn2)cc1 (configuration not stated)
inactive: [1] -21.9% | [2] -17.6% | [3] -12.4% | [4] 16.1% | [5] -9.55% | [6] -12.3%

SC1(S)CCCN(Cc2ccccc2)C1
inactive: [1] 8.55% | [2] 19.2% | [3] 42.8% | [4] 35.6% | [5] 44% | [6] 37.8%

C[C@@H]1C(N2CCCC2)=CC(=O)OC1c1ccccc1 (some centres not stated)
inactive: [1] -3.65% | [2] -11.1% | [3] 11.3% | [4] -6.4% | [5] -1.3% | [6] 1.95%

NC(=S)NNC(=O)C(Cc1ccccc1)NC(=O)OCc1ccccc1 (configuration not stated)
inactive: [1] 1.75% | [2] 17.7% | [3] 22.9% | [4] -7.6% | [5] 15.7% | [6] 11.4%
